Laboratory results: PubChem BioAssay (NCI)
About 83,000 compounds went through this panel and 20% of them were active in at least one assay; those are over-represented in the sample as a whole.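 Percent growth is the endpoint: 0 to 100 indicates growth inhibition (40 means 60% inhibition), 0 means no net growth, and negative values indicate cell death.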 Unmarked numbers belong to inactive results. The source made the active and inactive calls. The calls were made as follows: active = growth percent below 10; inactive = the rest.

Columns and labels:
Test in all cases: NCI-60 one-dose screen, 48 h (100 = growth as untreated, 0 = no growth, -100 = all killed)
Settings in all cases: 10 µM
[1] = test system: SK-MEL-2 melanoma
[2] = test system: SN12C renal
[3] = test system: UO-31 renal
[4] = test system: TK-10 renal
[5] = test system: ACHN renal
[6] = test system: CAKI-1 renal
[7] = test system: A498 renal
[8] = test system: CCRF-CEM leukemia
[9] = test system: MOLT-4 leukemia
[10] = test system: SR leukemia
[11] = test system: RPMI-8226 leukemia
[12] = test system: OVCAR-8 ovarian
[13] = test system: OVCAR-5 ovarian
[14] = test system: OVCAR-4 ovarian
[15] = test system: SK-OV-3 ovarian
[16] = test system: IGROV1 ovarian
[17] = test system: OVCAR-3 ovarian
[18] = test system: HS 578T breast
[19] = test system: NCI/ADR-RES ovarian

SMILES	growth [1]	growth [2]	growth [3]	growth [4]	growth [5]	growth [6]	growth [7]	growth [8]	growth [9]	growth [10]	growth [11]	growth [12]	growth [13]	growth [14]	growth [15]	growth [16]	growth [17]	growth [18]	growth [19]
Fc1ccc(Nc2ccnc(N3CCN(c4ccnc5cc(Cl)ccc45)CC3)n2)cc1	60.3%	49%	7.09% (active)	30.5%	38.7%	41.9%	22.7%	40.1%	13%	31%	23.9%	36.6%	55.9%	33.1%	56%	43.7%	44.1%	61.4%	44.1%
O=C(COCc1c(-c2ccccc2)no[n+]1[O-])Nc1nc(-c2ccc(Cl)cc2)cs1	105%	100%	80.8%	113%	112%	105%	97.9%	90.5%	102%	98.2%	109%	101%	109%	111%	95.1%	112%	102%	99.6%	101%
COc1ccc(-c2nc(NC(=O)CS(=O)(=O)c3ccc(F)cc3)sc2C)cc1	72.7%	55.5%	26.8%	98.4%	73.5%	51.8%	93.6%	21.2%	35.5%	32.5%	-0.965% (active)	74%	95.4%	69.8%	73.6%	54.5%	56%	79.5%	50.6%
COc1ccc(OC)c([N+](=O)[O-])c1C=O	136%	101%	-43.3% (active)	154%	92.5%	72.2%	59.2%	41.4%	66.8%	37.2%	75.1%	97.8%	107%	105%	101%	101%	101%	89.6%	113%
O=C(Cn1ccc(=O)[nH]c1=O)c1ccc([N+](=O)[O-])o1	101%	108%	109%	63.3%	110%	105%	115%	83%	106%	73.9%	65.5%	103%	114%	97.9%	112%	123%	96.9%	116%	107%
CC(C)/C=N/NC(N)=S	103%	85.5%	72.4%	109%	90.6%	89%	82.7%	28.9%	64.9%	51.9%	60.4%	62.9%	78.7%	46.1%	110%	34%	53%	90.7%	75%
CCOC(=O)CNC(=O)Nc1ccc(Oc2ccc(NC(=O)NCC(=O)OCC)cc2)cc1	115%	94.7%	83.2%	114%	102%	95.1%	95.7%	89.4%	107%	94.2%	99.9%	98.4%	112%	106%	104%	102%	107%	101%	101%
Cc1nn2c(/C=C3/C(=O)Nc4ccc(Cl)cc43)c(-c3ccccc3)nc2s1	32.7%	52.7%	29.6%	6.61% (active)	30.1%	53.4%	43.8%	50.7%	57.2%	-12.7% (active)	23.7%	14.6%	73.6%	-52.3% (active)	-0.11% (active)	3.8% (active)	9.92% (active)	-6.37% (active)	38.3%
COc1ccc2nc(-c3ccccc3)cc(C(C)=O)c2c1	96.6%	94.9%	73.8%	89.7%	97.7%	87.9%	74.8%	91.2%	73.1%	81.6%	94.5%	97.3%	92.4%	103%	107%	86.2%	115%	94.3%	90.1%
FC(F)(F)c1ccc(-c2cnc(Br)nc2NC2CCCCCC2)cc1	13.2%	21.9%	34.7%	36.6%	10.4%	72.6%	81.3%	28.5%	57%	51%	-4.63% (active)	24.1%	63.2%	22.6%	71.6%	36.1%	10.8%	53.4%	77.9%
Cn1c([N+](=O)[O-])cnc1/C=C1\Oc2ccc(Br)cc2C1=O	-49% (active)	-2.34% (active)	-38.4% (active)	-33.3% (active)	-41.6% (active)	-21.6% (active)	-29.7% (active)	5.39% (active)	-14.1% (active)	6.49% (active)	6.2% (active)	-11.3% (active)	-19.1% (active)	3.03% (active)	-7.97% (active)	-21.6% (active)	-37.3% (active)	-17.8% (active)	6.72% (active)
COc1ccc(C2=NNC(c3sc(Cl)nc3Cl)C2)cc1 (centres undefined)	62.8%	22.4%	85.3%	116%	105%	97.4%	102%	17.7%	7.63% (active)	2.77% (active)	81%	70.3%	123%	80.5%	90%	63.3%	61.9%	114%	105%
COc1cccc2c1O/C(=C\c1ccc([N+](=O)[O-])s1)C2=O	43.3%	70.1%	-0.107% (active)	73.6%	67.5%	90.9%	109%	43.6%	75.5%	8.26% (active)	25.7%	24.7%	101%	74.2%	96.6%	25.9%	-16.7% (active)	40.8%	87.5%
Cc1ccc(C)c2c1sc1nc3n[nH]c(N)c3c(=N)n12	96.1%	104%	85.8%	116%	101%	90.5%	103%	97.3%	96%	97.6%	93.2%	97.9%	106%	101%	127%	127%	114%	107%	110%
COc1ccc(-c2cc(/C=C/C(=O)c3ccc(N)cc3)[nH]n2)cc1OC	80.8%	35.1%	27.3%	39.3%	50.5%	31%	52.8%	7.41% (active)	7.23% (active)	10.3%	-12.6% (active)	15.2%	45%	24.4%	39%	29.1%	5.89% (active)	1.16% (active)	78.6%
CCc1nn2c(-c3ccccc3)c(-c3cc(OC)c(OC)c(OC)c3)nc2s1	37.9%	88.1%	57.6%	82.2%	85.8%	69.4%	62.5%	70.9%	72.4%	59.4%	60.2%	88.1%	98.5%	68.5%	102%	87.3%	92%	69.8%	77.1%
